Source: PubChem BioAssay (NCI)
About 79,000 compounds went through this panel and 15% of them were active in at least one assay; those are over-represented in the sample as a whole. No stated cut-off is given here; in the data, active means growth inhibition above about 70%; inactive means the rest. Where a SMILES comes first, the peptide text is derived from it. [ ]: non-standard residue; d: D form. ξ: configuration not given here. ξF = NC(Cc1ccccc1)C(=O)O

Legend:
[1] = NCI Yeast Anticancer Drug Screen. Data for the rad50 strain (AID 155);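 further: 0% = growth of vehicle-only cultures of the same strain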; settings: S. cerevisiae rad50 strain growth inhibition; at 50.0 µM; hits give high values
Method in brief: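 Cells are treated with compound, grown, and their growth is then scored against vehicle-only cultures of the same repair-deficient yeast strain.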

[2] = NCI Yeast Anticancer Drug Screen. Data for the mec2-1 strain (AID 157); settings: S. cerevisiae mec2-1 strain, at 50.0 µM, hits give high values
Method in brief: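 Test agents were screened against the mec2-1 yeast strain, with defined DNA repair or cell cycle alteration. Growth was scored as inhibition against vehicle-only controls.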

[3] = NCI Yeast Anticancer Drug Screen. Data for the cln2 rad14 strain (AID 165);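 further: 0% = growth equal to vehicle treated cultures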; settings: S. cerevisiae cln2 rad14 strain, at 50.0 µM, hits give high values
Method in brief: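 Growth of compound-exposed yeast (cln2 rad14 genotype) measured and expressed as inhibition relative to vehicle.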

[4] = NCI Yeast Anticancer Drug Screen. Data for the bub3 strain (AID 167); settings: S. cerevisiae bub3 mutant strain, at 50.0 µM, hits give high values
Method in brief: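 Part of a panel of yeast mutants defective in DNA damage repair or cell cycle regulation. Each strain is grown with compound, and inhibition is calculated relative to solvent-treated cultures.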

[5] = NCI Yeast Anticancer Drug Screen. Data for the mlh1 rad18 strain (AID 175); settings: S. cerevisiae mlh1 rad18 strain growth inhibition; at 50.0 µM; hits give high values
Method in brief: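 In this whole-cell yeast screen, a strain with altered DNA damage repair is challenged with compound, and its growth is measured against matched vehicle-treated controls.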

[6] = NCI Yeast Anticancer Drug Screen. Data for the sgs1 mgt1 strain (AID 161);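 further: 0% = growth of cultures given vehicle only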; settings: S. cerevisiae sgs1 mgt1 strain, at 50.0 µM, hits give high values
Method in brief: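 Read-out: growth inhibition vs vehicle controls. Cells: mutant yeast strain deficient in DNA damage repair.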

Measured: growth inhibition

CO/C(N)=C(\C#N)N=Cc1ccc2ccccc2c1
inactive: [1] 30.9% | [2] 14.3% | [3] 19.1% | [4] 16.7% | [5] 40.5%

N#CC1(C#N)N[C@@H](c2ccsc2)[C@H]2C(=O)N(c3ccccc3)C(=O)[C@H]21
inactive: [1] 5.6% | [2] -8.2% | [3] 8.5% | [4] -6.95% | [5] -4.05%

O=C(O)CCNC(=O)c1ccccc1
inactive: [1] -6.2% | [2] -7.4% | [6] -20% | [4] 7.95% | [5] -12.8%

Cc1nnc(SCC2=C(C(=O)O)N3C(=O)C(NC(=O)Cn4cnnn4)C3SC2)s1 (stereo not given)
inactive: [1] 41.8% | [2] 3.45% | [6] 15.6% | [4] -1.9% | [5] 13.3%

CN1C2CCC1CC(OC(=O)C(O)c1ccccc1)C2 (stereo not given)
inactive: [1] 9.3% | [2] -3.75% | [6] -27.9% | [4] -35.8% | [5] 7.45%

COc1cc2c(c3c1c(=O)c1ccccc1n3C)C=C([N+](=O)[O-])C(C)(C)O2
inactive: [1] 1.4% | [2] -32.8% | [6] 16.6% | [3] 6.95% | [4] -39.5% | [5] -25.3%

CC1(C)S[C@H](CN)N[C@H]1C(=O)OC(c1ccccc1)c1ccccc1
inactive: [1] -4.3% | [2] -13.4% | [3] -1% | [4] -11.2% | [5] -31.9%

O=C(Nc1cccc(NC(=O)C(=O)C2CCC3=C(Sc4ccccc4N3)C2=O)n1)C(=O)C1CCC2=C(Sc3ccccc3N2)C1=O (stereo not given)
inactive: [1] 2.5% | [2] 13.8% | [3] 5.2% | [4] 29.9% | [5] 1.2%

CCOc1cc2c(cc1O)C=C[C@@H]1[C@@H]2CC[C@]2(C)[C@@H](O)CC[C@@H]12
inactive: [1] 33.8% | [2] 2.15% | [3] 26.7% | [4] 18.7% | [5] 25.7%

CC(=O)[CH-]C(=O)c1ccccc1.CC(=O)[CH-]C(=O)c1ccccc1.O=S(=O)([O-])c1cc([O-])c2c([O-])cc(S(=O)(=O)[O-])cc2c1.[Na+].[Zr+4]
inactive: [1] 21.3% | [2] -7.6% | [6] 25.6% | [4] 37.9% | [5] 10.8%

CCOC(=O)CCc1ccc(O)c(O)c1
inactive: [1] 4.9% | [2] 1.85% | [5] 15.6%

ClCCOC(OCCCl)OCCCl
inactive: [1] -7.4% | [2] -28.3% | [5] 4.85%

Cc1cccc(C2NC(=O)c3ccccc3N2)c1 (stereo not given)
inactive: [1] 9.35% | [2] -15.8% | [5] 10.5%

CCOC(=O)/C=C(\C)Nc1ccc(F)cc1
inactive: [1] -0.5% | [2] -17.6% | [5] 14.2%

CC(=O)Nc1ccc(/C=C/C(=O)c2ccc(Cl)cc2)cc1
inactive: [1] 18.2% | [2] -4.65% | [5] 2.75%

CCOc1ccc(/C=N/NS(=O)(=O)c2ccc(C)cc2)cc1
inactive: [1] -3.6% | [2] -34.5% | [5] -8.2%

COc1cc(-c2cc(=O)c3c(C)cc(O)cc3o2)cc(OC)c1OC
inactive: [1] -2.1% | [2] -9% | [5] 45.6%

CC[n+]1c(C)n(Cc2ccc(C(=O)O)cc2)c2cc(F)ccc21
inactive: [1] -10.8% | [2] -14.7% | [5] 27.9%

C#Cc1c(-c2c[nH]c3ccccc23)ccc[n+]1C
inactive: [1] -12.5% | [2] -36.1% | [5] -24.4%

COC(=O)c1ccc2oc(=O)cc(C)c2c1O
inactive: [1] -7.6% | [2] -7.75% | [5] 11.7%

Oc1ccccc1C=NCC1CCC(CN=Cc2ccccc2O)CC1 (stereo not given)
inactive: [1] 8.85% | [2] 13.1% | [5] 21%

O=C(NNCN1C(=O)c2ccccc2C1=O)c1ccccc1
inactive: [1] -13.8% | [2] -15.7% | [5] -4.7%

OCCN(CCO)C(CO)(CO)CO
inactive: [1] 0.7% | [2] -12.8% | [5] 24.8%

S=C(S)N1CCC(CCCC2CCN(C(=S)S)CC2)CC1
inactive: [1] -9.1% | [2] -22.1% | [5] -13.2%

COc1ccc(-c2coc3ccc4ccccc4c3c2=O)cc1OC
inactive: [1] 16% | [2] -15.1% | [5] 7.25%

O=C(O)COC1CC(=O)N2c3ccccc3C34CCN5C(=O)C(=O)C(CC53)C1C24 (stereo not given)
inactive: [1] -1.7% | [2] -24.9% | [5] -9.5%

COC(=O)CCNCc1ccccc1
inactive: [1] -7.25% | [2] -41.6% | [5] 10.4%

OCNC(=S)c1c(Cl)cccc1Cl
inactive: [1] -4.25% | [2] -18.1% | [5] -6.6%

O=c1oc(-c2ccccc2)nc2cc(Cl)ccc12
inactive: [1] -0.3% | [2] 0.25% | [5] 1.35%

CN1C(=S)c2ccccc2S1(=O)=O
inactive: [1] -6.6% | [2] -14.4% | [5] 24.2%

Fc1ccc(P(c2ccc(F)cc2)c2ccc(F)cc2)cc1
inactive: [1] 41.4% | [2] 9.6% | [5] 19.1%

COc1cc(/C=N\NC(=O)OC(C)(C)C)cc(OC)c1OC
inactive: [1] 6.25% | [2] -17.4% | [5] 10.5%

CCCCOc1cc(C(=O)NCCN(CC)CC)c2ccccc2n1
inactive: [1] -2.1% | [2] -9.6% | [5] 1.9%

CN(C)c1ccc(P(c2ccc(N(C)C)cc2)c2ccc(N(C)C)cc2)cc1
inactive: [1] -17.2% | [2] -15.3% | [5] -25.2%

CCOc1ccc(N2C(=O)C3C4c5ccccc5C(c5ccccc54)C3C2=O)cc1 (stereo not given)
inactive: [1] 27% | [2] 6.45% | [5] 29%

CCOC(=O)CN1C(=O)C(=O)c2ccccc21
inactive: [1] 18.9% | [2] 5.3% | [5] 24.4%

COc1ccc(-c2cc(=O)c3c(C)cc(O)cc3o2)cc1
inactive: [1] -9.4% | [2] -16.1% | [5] 37.9%

OC(c1ccc(F)cc1)(c1cccs1)C1CC1 (stereo not given)
inactive: [1] -9.55% | [2] -4.75% | [5] -20.2%

Cc1ccc(CNc2cccc([N+](=O)[O-])c2)cc1
inactive: [1] 8.6% | [2] -13.6% | [5] 1.8%

NC(Cc1ccccc1)C(=O)NCC(=O)NCC(=O)O (stereo not drawn) (H-[ξF]-Gly-Gly-OH)
inactive: [1] 13% | [2] -1.35% | [5] 4.55%

CCCCCCCCCCCC(O)CCCCC (stereo not given)
inactive: [1] -15% | [2] -48.4% | [5] -38.9%

O=c1oc(/C=C/c2ccccc2)nc2cc(Cl)ccc12
inactive: [1] 19.6% | [2] 10.1% | [5] 10.4%

N#C/C(=C/c1ccc(O)c(O)c1)C(N)=O
inactive: [1] 23.6% | [2] -4.15% | [5] 17.1%

Cc1ccc(S(=O)(=O)NCN2C(=O)c3ccccc3C2=O)cc1
inactive: [1] -3.75% | [2] -3.85% | [5] 1.55%

CCOc1cccc(/C=C2\N=C(c3ccccc3)OC2=O)c1
inactive: [1] 4.35% | [2] 25% | [5] 10.9%

Cc1ccc(Cl)cc1NCN1C(=O)c2ccccc2C1=O
inactive: [1] 1.35% | [2] -2.4% | [5] 11.1%

CCCN(CCC)CCC(=O)OCC
inactive: [1] -18.2% | [2] -29.2% | [5] -10.9%

O=[N+]([O-])c1cccc(S(=O)(=O)OCCOc2ccccc2)c1
inactive: [1] 30.7% | [2] 4.15% | [5] 17.6%

CCN(CC)c1cc(C(C)(C)C)cc(C(C)(C)C)c1
inactive: [1] 0.45% | [2] -21.5% | [5] -11.1%

S=C(NNc1ccccc1)NC1CCCCC1
inactive: [1] 7.35% | [2] -37.2% | [5] -8.6%

O=S(=O)(O)c1cccc2cccc(Cl)c12
inactive: [1] 9.7% | [2] -7.4% | [5] 10.9%

CC(/C=N/N1C(=O)c2ccccc2C1=O)c1ccccc1 (stereo not given)
inactive: [1] 12.8% | [2] -11.6% | [5] -10.8%

Cc1ccc(COC(=O)c2cccnc2)cc1
inactive: [1] -16.4% | [2] -18.6% | [5] 8.65%

Cc1ccc2oc(C)[n+](CCC(=O)O)c2c1
inactive: [1] 15.7% | [2] 6.45% | [5] 42%

NC(=O)C(c1ccccc1)N1CCCC1 (stereo not given)
inactive: [1] 2.05% | [2] -17.9% | [5] -0.55%

Oc1ccccc1C=Nc1ccccc1C(F)(F)F
inactive: [1] -7.3% | [2] -19.9% | [5] 25.2%

CC(C)c1nc(-c2ccccc2)c(-c2ccccc2)[nH]1
inactive: [1] 43.2% | [2] 13.1% | [5] 54.7%

C[N+](C)(C)CN1C(=O)c2ccccc2C1=O
inactive: [1] -11.9% | [2] -29.2% | [5] -4.8%

COc1ccc(-c2cc(=O)c3c(O)cccc3o2)cc1
inactive: [1] 2.65% | [2] -37.1% | [5] -1.35%

CCCCCCCCCCCCOc1ccc(C)cc1
inactive: [1] 5.45% | [2] -25% | [5] 5.3%

COc1ccc(CNc2ccccn2)cc1
inactive: [1] 10.9% | [2] 13.5% | [5] 40.2%

Cc1ccc(NC(=S)NCCO)cc1
inactive: [1] -25.4% | [2] -41.8% | [5] -13.6%

Cc1ccc2c(c1)=N/C(=N\c1nc(O)c(O)[nH]1)N=2
inactive: [1] 7.4% | [2] -15.3% | [5] -4.55%
